Where “and” joins values, the source holds several entries; their conditions need not be identical. Equal values may be shown once. Calls of active or inactive are those of the source.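 The calls were made as follows, unless noted: active = thallium flux through the channel raised or lowered by more than 3 SD from vehicle-only wells, actives on both sides; inactive = the rest.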

Experiment [1] is described as follows: P. berghei load reduction in hepatocytes – cell-based, HepG2, luciferase luminescence, HepG2 viability, primary screen (AID 624349; in the data active = parasite load remaining mostly below about 12%, no sharp cut-off; inactive = mostly above about 10%;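 also: 100% = mean of DMSO negative control wells on the same plate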). As to conditions: P. berghei liver stage in HepG2, luciferase luminescence, concentration not given here; parasite load remaining: stronger effect = lower value; viability: measured here: HepG2 viability without parasites.
Experiment [2] is described as follows: signal quenchers or enhancers, Cy5 substrate/SSB – biochemical, NIH Clinical Collection, E. coli SSB, artefact control for HCV NS3 helicase inhibitor project (AID 743268; call rule not given here). The conditions noted are these: Cy5-oligo bound E. coli SSB, fluorescence interference.
The subject of experiment [3] is Hepatitis C virus NS3 helicase. Briefly: blockers of NS3h binding to DNA – biochemical, fluorescence polarization, NIH Clinical Collection, primary screen (AID 743270; call rule not given here). As to conditions: NS3 helicase binding to Cy5-dT15 DNA, stronger effect = higher value, concentration not given here. For orientation: Fluorescence polarisation rises when a labelled molecule tumbles more slowly, as on binding a larger partner.

The target of experiment [4] is Single-stranded DNA-binding protein (Escherichia coli (strain K12)) (UniProt P0AGE0). Description: SSB-ssDNA binding inhibitors – biochemical, fluorescence polarization, NIH Clinical Collection, counter-screen for HCV NS3 helicase inhibitor project (AID 743271; in the data active = inhibition above about 28%). The conditions noted are these: E. coli SSB-DNA binding, stronger effect = higher value, concentration not given here.

Experiment [5] in a line: compounds distorting NS3 helicase fluorescence signal – biochemical, NIH Clinical Collection, artefact control for HCV NS3 helicase inhibitor project (AID 743272; call rule not given here;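 also: HCV NS3 helicase with a Cy5 labelled single stranded DNA probe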). As to conditions: fluorescence interference counterscreen, HCV NS3 helicase assay; stronger effect = lower value. Background: Counterscreens check selectivity or assay interference.
Experiment [6] is described as follows: modulation of C. elegans fzo-1 (AID 1259413; call rule not given here;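 also: fzo-1 mutant C. elegans worms in liquid wells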). The conditions noted are these: C. elegans fzo-1 modulator screen, mean read-out; stronger effect = higher value.
Experiment [7] in a line: EMT-state selective cytotoxicity in co-culture – imaging, PC-3E GFP, TEM4-18 mCherry, primary screen (AID 1345086;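 active = compounds killing one labelled cell type while sparing the other, by normalised counts and ratio limits, not self-fluorescent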;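 also: cells exposed to compound for 72 h before imaging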;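 as to red/green cell ratio (normalised): normalised mesenchymal count divided by normalised epithelial count so high means epithelial killing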). The conditions noted are these: PC-3E GFP / TEM4-18 mCherry co-culture, imaging cell counts, at 1 µM.
Experiment [8] in a line: viability loss with induced miR-34 in A549 – imaging, A549 dox-inducible miR-34, nuclei and caspase counts, primary screen (AID 1347080;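 active = compounds whose cell count with miR-34 switched on is under 0.7 times the count with it off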). As to conditions: A549 miR-34 inducible, Hoechst nuclei count, 48 h.
Experiment [9] can be described thus: MELAS cybrid and Rieske KO viability enhancers – cell-based, MELAS cybrids, Rieske KO mouse fibroblasts, CellTiter-Glo, primary screen (AID 1508586;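 active = mean z-score across replicates of 1.96 or higher in either the MELAS or the Rieske mutant cell line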;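 also: z relative to plate mean and SD of compound and empty wells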). The conditions noted are these: low glucose.
Experiment [10] relates to F380Y. Description: BK channel mutant inhibitors and activators – cell-based, U2OS BacMam, thallium flux, beta subunits, selectivity assay, profiling panel (AID 1259406).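 Also: initial slope of Thallos dye fluorescence rise after thallium is added; log ratio against the mean of 0.3% DMSO vehicle wells on the same plate.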 The conditions noted are these: U2OS BacMam BK variants, at 30 µM.
For experiment [11], the system named is F380Y/beta1. The experiment is described as above. As to conditions: U2OS BacMam BK variants, at 30 µM.
Experiment [12] concerns F380Y/beta2Delta. Described as above. As to conditions: U2OS BacMam BK variants, at 30 µM.
Experiment [13] has as its system F380Y/beta4. The description is as above. As to conditions: U2OS BacMam BK variants, at 30 µM.
The target of experiment [14] is Calcium-activated potassium channel subunit alpha-1 (Homo sapiens) + Leucine-rich repeat-containing protein 26 (Homo sapiens) (UniProt Q12791+Q2I0M4). The experiment is described as above. As to conditions: U2OS BacMam BK variants, F380Y/Slo1WT/gamma1, at 30 µM.
Calcium-activated potassium channel subunit alpha-1 (Homo sapiens) + Leucine-rich repeat-containing protein 26 (Homo sapiens), sequence (Q2I0M4 whole entry, looked up, one chain of several): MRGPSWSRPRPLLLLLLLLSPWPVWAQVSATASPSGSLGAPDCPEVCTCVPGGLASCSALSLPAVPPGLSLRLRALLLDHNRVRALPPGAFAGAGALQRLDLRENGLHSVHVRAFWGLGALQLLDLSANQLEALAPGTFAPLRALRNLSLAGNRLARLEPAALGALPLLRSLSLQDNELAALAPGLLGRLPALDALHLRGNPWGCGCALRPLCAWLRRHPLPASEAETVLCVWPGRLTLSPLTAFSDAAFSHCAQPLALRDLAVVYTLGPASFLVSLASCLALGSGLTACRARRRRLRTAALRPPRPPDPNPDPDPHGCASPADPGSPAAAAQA
Experiment [15] concerns R275C. The experiment is described as above. The conditions noted are these: U2OS BacMam BK variants, at 30 µM.
Experiment [16] relates to R275C/beta1. The description is as above. As to conditions: U2OS BacMam BK variants, at 30 µM.
Experiment [17] concerns R275C/beta2Delta. The experiment is described as above. The conditions noted are these: U2OS BacMam BK variants, at 30 µM.
Experiment [18] concerns R275C/beta4. The description is as above. The conditions noted are these: U2OS BacMam BK variants, at 30 µM.
The test system of experiment [19] is R275C/Slo1WT/beta2. Described as above. The conditions noted are these: U2OS BacMam BK variants, at 30 µM.
The mark [20] stands for this setting: stronger effect = lower value, cell number ratio, induced over uninduced.
The mark [21] stands for this setting: measured here: relative caspase fold change +Dox/-Dox.
Where [22] appears, read: measured here: total cells with miR-34 induction, stronger effect = lower value.
Setting [23] is: measured here: total cells without miR-34 induction.
Where [24] appears, read: MELAS cybrid survival, CellTiter-Glo 48 h, stronger effect = higher value.
Setting [25] is: Rieske KO mouse fibroblast survival, CellTiter-Glo 72 h.

As to `CSc1nc2cc(Oc3cccc(Cl)c3Cl)c(Cl)cc2[nH]1`, in [1], the parasite load remaining was 14.4% (inactive). The viability (commonly a per cent measure of how many cells are alive, often set against a control) in experiment [1] was 78.3%. For the same compound, the fluorescence ratio in experiment [2] is 0.98 (inactive); in experiment [5], 0.96 (inactive). Also, the inhibition (commonly the change of the read-out against control, counted positive when it falls) in [3] is 5.94% (inactive); in [4], 3.75% (inactive). For the same compound, the mean signal in experiment [6] is 206 (inactive). In addition, the red/green cell ratio (normalised) in experiment [7] (actives lie on both sides, counts scaled to control wells, 1 = unselective) is 0.82 (inactive). Further, the figures for the normalised cell number in experiment [7] (measured here: epithelial PC-3E GFP cell survival) and in [7] (measured here: mesenchymal TEM4-18 mCherry cell survival) were 1.26 and 1.03, respectively. The fold change in [8] (setting [20]) was 0.963 (inactive) and 0.988 (inactive); in [8] (setting [21]), 1.31 and 0.403. Further, the cell count was 5860 and 7990 in [8] (setting [22]); 6080 and 8080 in [8] (setting [23]). In addition, the z-score was -0.167 (inactive) and -0.17 (inactive) in experiment [9] (setting [24]); -0.137 and -0.629 in experiment [9] (setting [25]). Moreover, the log fold change Tl+ flux in experiment [10] was -0.0619 (inactive); in [11], 0.0498 (inactive); in experiment [12], -0.03 (inactive); in [13], 0.0138 (inactive); in experiment [14], -0.000443 (inactive); in experiment [15] it was 0.0179 (inactive). For the same compound, the log fold change Tl+ flux in experiment [16] was 0.416 (active); in experiment [17], 0.248 (active); in [18], 0.0585 (inactive); in experiment [19], 0.0178 (inactive).

With `CCOC(=O)c1ccc(OC(=O)CCCCCN=C(N)N)cc1`, in experiment [1], the parasite load remaining was 117% (inactive) and 36.3% (inactive). Also, the viability in experiment [1] was 77.4% and 88.1%. The fluorescence ratio in experiment [2] was 1.04 (inactive); in experiment [5] it was 0.95 (inactive). In addition, the inhibition in [3] is 0.4% (inactive); in experiment [4] it was -1.64% (inactive). Besides, the mean signal in experiment [6] is 243 (inactive). Also, the z-score is -0.35 (inactive) and 0.272 (inactive) in experiment [9] (setting [24]); 0.185 and -0.0147 in [9] (setting [25]). In addition, the log fold change Tl+ flux in experiment [10] was -0.0684 (inactive); in [11], -0.00638 (inactive); in experiment [12], -0.0274 (inactive); in experiment [13] it was -0.0274 (inactive); in experiment [14] it was 0.00659 (inactive); in experiment [15], -0.063 (inactive). Moreover, the log fold change Tl+ flux in [16] was -0.0293 (inactive); in experiment [17], -0.0476 (inactive); in [18], -0.00905 (inactive); in [19], -0.0477 (inactive).

Turning to `CCCCN1CCCC1CNC(=O)c1cc(C#N)c2ccccc2c1OC` (stereo unspecified), the parasite load remaining in [1] is 35.8% (inactive). Besides, the viability in [1] stood at 66.3%. In addition, the fluorescence ratio in experiment [2] was 0.93 (inactive); in experiment [5] it was 0.91 (inactive). The inhibition in experiment [3] is -0.22% (inactive); in experiment [4], 2.76% (inactive). Further, the mean signal in [6] is 308 (inactive). For the same compound, the fold change in experiment [8] (setting [20]) is 0.818 (inactive) and 0.935 (inactive); in [8] (setting [21]), 0.846 and 1.44. The cell count is 8480 and 8490 in experiment [8] (setting [22]); 10400 and 9080 in [8] (setting [23]). In addition, the log fold change Tl+ flux in experiment [10] is -0.12 (active); in experiment [11], -0.109 (active); in experiment [12] it was -0.243 (active); in experiment [13], -0.221 (active); in experiment [14], -0.0355 (inactive); in experiment [15] it was -0.0841 (inactive). Moreover, the log fold change Tl+ flux was -0.0222 (inactive) in experiment [16], -0.085 (inactive) in [17], -0.0283 (inactive) in experiment [18] and -0.00509 (inactive) in experiment [19].

These data come from PubChem BioAssay.
